Experimental findings from PubChem BioAssay (Tox21) are described below.

Experiment [1] deals with Cytochrome P450 2D6 (Homo sapiens) (UniProt P10635). Description: Cytochrome P450 Family 2 Subfamily D Member 6 (CYP2D6) small molecule antagonists: luciferase reporter qHTS assay (AID 1671196). Further: nearly all actives have a fitted effect of over 50% in size. Further: potency means the concentration at half of the fitted maximal effect. The method in brief: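 Inhibition of CYP2D6 was gauged by loss of luminescence, since light produced tracks the luciferin generated from a proluciferin substrate. A 10 min room-temperature preincubation preceded 1 h NADPH-supported turnover.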

Experiment [2] deals with Cytochrome P450 2C19 (Homo sapiens) (UniProt P33261). Description: Cytochrome P450 Family 2 Subfamily C Member 19 (CYP2C19) small molecule antagonists: luciferase reporter qHTS assay (AID 1671197). Further: nearly all actives have a fitted effect of over 65% in size. Further: potency means the concentration at half of the fitted maximal effect. The method in brief:
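Luminescent readout of CYP2C19 activity: luciferin product detected 20 min after adding detection reagent. Before that, compound and enzyme-substrate mix preincubated 10 min at room temperature; NADPH-regenerating system started a 1 h, 37C reaction. Ketoconazole as positive control.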

The target in experiment [3] is Cytochrome P450 2C9 (Homo sapiens) (UniProt P11712). Description: Cytochrome P450 Family 2 Subfamily C Member 9 (CYP2C9) small molecule antagonists: luciferase reporter qHTS assay (AID 1671198). Further: nearly all actives have a fitted effect of over 50% in size. Further: potency means the concentration at half of the fitted maximal effect. The method in brief:
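P450-Glo proluciferin substrate with CYP2C9 enzyme; 10 min RT preincubation, then NADPH regeneration 1 h at 37C; luciferin detection reagent 20 min RT, luminescence in relative luminescence units.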

In experiment [4] the target is Cytochrome P450 1A2 (Homo sapiens) (UniProt P05177). Kind of experiment: Cytochrome P450 Family 1 Subfamily A Member 2 (CYP1A2) small molecule antagonists: luciferase reporter qHTS assay (AID 1671199). Further: nearly all actives have a fitted effect of over 50% in size. Further: potency means the concentration at half of the fitted maximal effect. The method in brief: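 Signal from luciferin formed by CYP1A2 from a proluciferin substrate is read as luminescence, expressed in relative luminescence units. Compounds sit with enzyme 10 min, NADPH-driven reaction runs 1 h, all at room temperature.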

The target in experiment [5] is Voltage-gated inwardly rectifying potassium channel KCNH2 (Homo sapiens) (UniProt Q12809). Kind of experiment: Human Ether-a-go-go-Related Gene (hERG) channel small molecule antagonists: fluorescence cell-based qHTS assay (AID 1671200).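 Further: hERG-expressing U2OS cells given a thallium stimulus after FluxOR II dye loading; series mostly up to about 77 µM; nearly all actives have a fitted effect of over 50% in size.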 The method in brief: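 Cell line hERG-U2OS; dye FluxOR II, 1 h RT dark; Tl+ stimulus; ex 480/em 540 nm, read each second for 2 min.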

The target in experiment [6] is Cytochrome P450 3A4 (Homo sapiens) (UniProt P08684). Description: Cytochrome P450 Family 3 Subfamily A Member 4 (CYP3A4) small molecule antagonists: luciferase reporter qHTS assay (AID 1671201). The method in brief:
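Room-temperature assay throughout: 10 min compound–enzyme/substrate preincubation, 1 h reaction after NADPH regeneration solution, 20 min detection. Luciferin formed from proluciferin substrate is quantified by luminescence.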

Several values for one entry are separate records, joined by “and”; a condition that tells them apart may be missing. Equal values may be shown once. Results filed as inconclusive are left out. Where a structure was tested more than once in an assay, its records may differ in their call. Activity calls are given as the source filed them. The call rests on the fitted dose curve; in most records, active means well fitted curve in the direction sought with a large enough effect in the repeat runs; inconclusive means weak or mixed curves; inactive means no such curve, though single readings can be large; an effect the other way counts as inactive or inconclusive.

Sequence of Cytochrome P450 2C19 (Homo sapiens) (P33261 whole entry, looked up): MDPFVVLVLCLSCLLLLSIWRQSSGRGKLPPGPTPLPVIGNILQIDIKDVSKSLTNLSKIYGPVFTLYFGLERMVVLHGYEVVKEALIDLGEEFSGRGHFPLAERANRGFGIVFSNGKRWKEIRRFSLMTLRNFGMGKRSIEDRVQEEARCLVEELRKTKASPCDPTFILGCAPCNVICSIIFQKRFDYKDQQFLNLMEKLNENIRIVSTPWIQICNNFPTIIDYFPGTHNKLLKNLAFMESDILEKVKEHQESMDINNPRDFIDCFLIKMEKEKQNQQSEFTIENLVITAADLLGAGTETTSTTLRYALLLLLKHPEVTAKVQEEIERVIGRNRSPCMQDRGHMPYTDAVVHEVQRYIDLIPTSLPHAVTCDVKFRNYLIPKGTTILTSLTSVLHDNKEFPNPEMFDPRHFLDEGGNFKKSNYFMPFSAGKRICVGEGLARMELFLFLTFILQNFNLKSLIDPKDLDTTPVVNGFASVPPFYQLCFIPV
Sequence of Cytochrome P450 1A2 (Homo sapiens) (P05177 whole entry, looked up): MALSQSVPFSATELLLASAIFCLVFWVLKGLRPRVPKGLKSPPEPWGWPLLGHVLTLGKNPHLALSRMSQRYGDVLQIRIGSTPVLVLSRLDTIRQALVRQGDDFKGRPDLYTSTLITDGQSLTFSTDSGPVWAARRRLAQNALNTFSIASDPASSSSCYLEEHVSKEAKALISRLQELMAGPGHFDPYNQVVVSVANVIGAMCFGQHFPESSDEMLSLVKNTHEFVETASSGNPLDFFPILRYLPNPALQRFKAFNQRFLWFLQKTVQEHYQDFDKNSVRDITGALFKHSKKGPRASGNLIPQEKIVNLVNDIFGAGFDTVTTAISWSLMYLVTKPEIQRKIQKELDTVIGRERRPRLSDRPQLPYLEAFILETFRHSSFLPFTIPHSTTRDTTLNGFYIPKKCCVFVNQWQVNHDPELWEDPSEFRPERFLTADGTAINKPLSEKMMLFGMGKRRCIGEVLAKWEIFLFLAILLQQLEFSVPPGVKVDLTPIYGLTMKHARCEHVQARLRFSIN
Sequence of Cytochrome P450 3A4 (Homo sapiens) (P08684 whole entry, looked up): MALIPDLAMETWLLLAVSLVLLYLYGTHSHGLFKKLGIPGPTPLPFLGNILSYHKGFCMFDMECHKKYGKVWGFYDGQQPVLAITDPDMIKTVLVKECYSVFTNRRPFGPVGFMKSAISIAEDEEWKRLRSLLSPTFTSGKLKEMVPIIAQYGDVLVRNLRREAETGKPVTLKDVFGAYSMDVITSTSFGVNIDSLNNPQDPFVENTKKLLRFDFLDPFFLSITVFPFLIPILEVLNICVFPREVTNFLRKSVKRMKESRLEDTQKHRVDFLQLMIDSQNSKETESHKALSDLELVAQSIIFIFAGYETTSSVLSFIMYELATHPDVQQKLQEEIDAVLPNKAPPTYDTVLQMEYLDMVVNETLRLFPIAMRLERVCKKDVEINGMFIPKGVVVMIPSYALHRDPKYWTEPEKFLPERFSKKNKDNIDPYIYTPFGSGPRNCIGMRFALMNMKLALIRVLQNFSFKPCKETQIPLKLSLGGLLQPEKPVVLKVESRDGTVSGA
Sequence of Cytochrome P450 2C9 (Homo sapiens) (P11712 whole entry, looked up): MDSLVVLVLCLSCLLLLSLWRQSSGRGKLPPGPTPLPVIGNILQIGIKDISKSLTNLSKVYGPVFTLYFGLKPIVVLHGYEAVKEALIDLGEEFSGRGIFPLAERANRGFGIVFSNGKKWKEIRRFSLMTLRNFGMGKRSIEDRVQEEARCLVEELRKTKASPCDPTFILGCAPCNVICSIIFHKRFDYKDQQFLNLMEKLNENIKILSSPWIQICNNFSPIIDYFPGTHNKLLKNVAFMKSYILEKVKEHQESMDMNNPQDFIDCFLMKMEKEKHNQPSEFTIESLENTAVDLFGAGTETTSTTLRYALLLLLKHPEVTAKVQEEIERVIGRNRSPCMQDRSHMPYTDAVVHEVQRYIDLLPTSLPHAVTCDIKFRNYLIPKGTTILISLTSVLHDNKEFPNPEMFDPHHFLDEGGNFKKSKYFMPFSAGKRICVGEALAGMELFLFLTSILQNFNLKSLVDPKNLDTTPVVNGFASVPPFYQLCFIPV
Sequence of Voltage-gated inwardly rectifying potassium channel KCNH2 (Homo sapiens) (Q12809 whole entry, looked up): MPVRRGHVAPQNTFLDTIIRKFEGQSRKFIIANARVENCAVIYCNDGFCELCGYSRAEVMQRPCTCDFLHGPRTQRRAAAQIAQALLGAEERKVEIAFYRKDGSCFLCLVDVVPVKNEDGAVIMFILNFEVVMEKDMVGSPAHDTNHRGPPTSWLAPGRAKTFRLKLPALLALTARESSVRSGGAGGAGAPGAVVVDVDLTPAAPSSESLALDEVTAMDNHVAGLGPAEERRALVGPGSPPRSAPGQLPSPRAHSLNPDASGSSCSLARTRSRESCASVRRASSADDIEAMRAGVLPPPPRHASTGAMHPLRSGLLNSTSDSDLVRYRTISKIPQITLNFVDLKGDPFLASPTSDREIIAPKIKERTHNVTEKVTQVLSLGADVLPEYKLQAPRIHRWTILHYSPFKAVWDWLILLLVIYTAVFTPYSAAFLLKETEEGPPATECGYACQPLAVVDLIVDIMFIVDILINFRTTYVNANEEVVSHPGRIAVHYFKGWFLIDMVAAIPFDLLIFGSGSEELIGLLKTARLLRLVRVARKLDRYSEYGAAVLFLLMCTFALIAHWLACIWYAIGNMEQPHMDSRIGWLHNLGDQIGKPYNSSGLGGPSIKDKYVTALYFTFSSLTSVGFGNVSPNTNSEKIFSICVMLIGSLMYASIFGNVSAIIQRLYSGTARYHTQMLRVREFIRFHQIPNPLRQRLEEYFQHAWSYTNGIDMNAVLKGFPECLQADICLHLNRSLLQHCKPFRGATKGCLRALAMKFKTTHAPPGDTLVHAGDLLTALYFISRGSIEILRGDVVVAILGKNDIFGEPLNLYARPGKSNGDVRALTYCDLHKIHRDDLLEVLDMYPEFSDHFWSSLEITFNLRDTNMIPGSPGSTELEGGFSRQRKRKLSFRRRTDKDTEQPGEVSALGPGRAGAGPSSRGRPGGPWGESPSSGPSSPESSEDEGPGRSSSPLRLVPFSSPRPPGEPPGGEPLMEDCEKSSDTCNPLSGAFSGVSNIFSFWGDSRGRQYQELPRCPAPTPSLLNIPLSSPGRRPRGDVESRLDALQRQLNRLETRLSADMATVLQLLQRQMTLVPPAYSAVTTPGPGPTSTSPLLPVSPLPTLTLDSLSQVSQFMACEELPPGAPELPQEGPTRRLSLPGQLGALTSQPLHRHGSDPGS
Sequence of Cytochrome P450 2D6 (Homo sapiens) (P10635 whole entry, looked up): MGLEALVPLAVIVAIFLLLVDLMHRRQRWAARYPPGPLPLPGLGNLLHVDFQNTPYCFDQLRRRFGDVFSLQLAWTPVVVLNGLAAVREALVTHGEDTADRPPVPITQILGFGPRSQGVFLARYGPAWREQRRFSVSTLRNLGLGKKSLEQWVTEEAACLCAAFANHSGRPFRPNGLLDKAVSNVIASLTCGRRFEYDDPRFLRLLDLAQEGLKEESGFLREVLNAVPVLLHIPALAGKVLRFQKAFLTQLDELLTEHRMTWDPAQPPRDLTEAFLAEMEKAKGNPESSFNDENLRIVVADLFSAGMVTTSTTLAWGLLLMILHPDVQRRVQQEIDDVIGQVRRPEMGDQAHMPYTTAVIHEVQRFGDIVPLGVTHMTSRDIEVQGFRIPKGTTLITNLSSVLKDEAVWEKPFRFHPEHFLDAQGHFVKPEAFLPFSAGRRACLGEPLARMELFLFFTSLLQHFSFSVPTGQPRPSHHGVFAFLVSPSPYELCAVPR

With `O=C(c1ccccc1)C(O)c1ccccc1` (stereo not given), the Potency is 39.6 µM (active) and inactive in experiment [1]; 17.7 µM (active) and 31.7 µM (active) and 8.71 µM (active) in experiment [2]; 31.4 µM (active) and 12.9 µM (active) in experiment [4]. Moreover, the Potency result in experiment [3] and in experiment [6] was “inactive” in each case. Also, the result in experiment [5] was inactive.

On to `O=C(O)CCC(=O)O`, for which the Potency result in experiment [1], in experiment [3], in experiment [4] and in experiment [6] was “inactive” each time. The call in experiment [5] was inactive.

`Cc1cc(=O)[nH]c(=S)[nH]1`: the Potency result in experiment [1], in experiment [3], in experiment [4] and in experiment [6] was “inactive” in each case. In addition, the call in experiment [5] was inactive.

As to `O=C(O)/C=C\C(=O)O`, the Potency in experiment [1] is 25.2 µM (active) and inactive; in experiment [2] it was 41.3 µM (active) and inactive. Also, the Potency entry in experiment [3], in experiment [4] and in experiment [6] was “inactive” each time. In experiment [5], the compound was classed as inactive.

For the compound `CC(=O)OCC(COC(C)=O)OC(C)=O`, the Potency entry in experiment [1], in experiment [2], in experiment [3] and in experiment [6] was “inactive” each time. The Potency in experiment [4] is 62.5 µM (active) and inactive. In experiment [5], the call was inactive.

On to `CC(C)(Oc1ccc(C2CC2(Cl)Cl)cc1)C(=O)O` (stereo not given), for which the Potency result in experiment [1], in experiment [2], in experiment [4] and in experiment [6] was “inactive” in each case. In addition, the Potency in experiment [3] was 30.5 µM (active) and 22.4 µM (active) and 15.5 µM (active). The result in experiment [5] was inactive.

As to `CC(=O)Nc1nnc(S(N)(=O)=O)s1`, the Potency result in experiment [1], in experiment [3], in experiment [4] and in experiment [6] was “inactive” each time. Further, the compound was classed as inactive in experiment [5].

As for `NC(N)=O`, the Potency result in experiment [1], in experiment [2], in experiment [3], in experiment [4] and in experiment [6] was “inactive” in each case. The result in experiment [5] was inactive.

As for `CCCNC(=O)NS(=O)(=O)c1ccc(Cl)cc1`, the Potency result in experiment [1] and in experiment [6] was “inactive” throughout. The Potency in experiment [3] was 39.7 µM (active) and 35.6 µM (active); in experiment [4], “inactive and 15.5 µM (active)”. Also, the call in experiment [5] was inactive.
